# Measured values reported in PubChem BioAssay (NCATS).
# Inconclusive results are not listed. Activity calls are given as the source filed them. Unless noted, calls follow the shape of the dose curve; as a rule, active = well fitted inhibition curve with a large enough effect; inconclusive = small, poorly fitted or top-dose-only effect; inactive = flat fitted curve, though single readings scatter. Non-standard residues stand in square brackets, D forms with d. Residues, ends and D or L forms follow the SMILES beside them. *: point of attachment. Sta = CC(C)C[C@H](N)[C@@H](O)CC(=O)O; Isovaleryl = CC(C)CC(=O)*
# Assays:
# [1] = qHTS for identification of novel therapeutic agents for treatment of microphthalmiaassociated transcription factor (MiT) renal cell carcinoma (RCC) (AID 1963991; calls by dose curve); conditions: CellTiter-Glo, 48 h; for z-score: stronger effect = lower value; for Potency: active = Z-AUC below -0.8 in all three lines
# In short: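 Three TFE3-fusion RCC lines (UOK109, UOK124, UOK145), 500 cells/well in complete medium, were treated with MIPE 4.0 compounds for 48 hours at 37 C. Viability was by CellTiter-Glo luminescence, normalized to DMSO (100%) and empty wells (0%); curves fitted over 11 concentrations.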
# [2] = qHTS profiling for inhibitors of Plasmodium falciparum proliferation (AID 504749); also: nearly all actives have a fitted effect of over 60% in size;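 as to activity, negative = inhibition: 0% = DMSO vehicle and full inhibition = artemisinin control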; conditions: P. falciparum in erythrocytes, SYBR Green DNA, 72 h
# In short: (§1)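 Infected RBCs, 0.3% parasitemia/2.5% Hct final; cpd 72 h, 37 C, 5% CO2; lysis buffer with saponin/triton/SYBR Green I, o/n RT dark; FI 485/535; norm. to artemisinin (0.29 uM) and DMSO.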
# 3D7 = assay: as above; conditions: P. falciparum in erythrocytes, SYBR Green DNA, 72 h; series mostly up to 28.7 µM
# In short: as §1
# 7G8 = assay: as above; conditions: P. falciparum in erythrocytes, SYBR Green DNA, 72 h; series mostly up to 28.7 µM
# In short: as §1
# AA1029 = assay: as above; conditions: P. falciparum in erythrocytes, SYBR Green DNA, 72 h; series mostly up to 28.7 µM
# In short: as §1
# AS120 = assay: as above; conditions: P. falciparum in erythrocytes, SYBR Green DNA, 72 h; series mostly up to 28.7 µM
# In short: as §1
# ATS189 = assay: as above; conditions: P. falciparum in erythrocytes, SYBR Green DNA, 72 h; series mostly up to 28.7 µM
# In short: as §1
# ATS95 = assay: as above; conditions: P. falciparum in erythrocytes, SYBR Green DNA, 72 h; series mostly up to 28.7 µM
# In short: as §1
# C2A = assay: as above; conditions: P. falciparum in erythrocytes, SYBR Green DNA, 72 h; series mostly up to 28.7 µM
# In short: as §1
# CP185 = assay: as above; conditions: P. falciparum in erythrocytes, SYBR Green DNA, 72 h; series mostly up to 28.7 µM
# In short: as §1
# [3] = TFE3-RCC UOK109 viability, measured here: UOK109 Z-AUC
# [4] = TFE3-RCC viability, measured here: UOK124 Z-AUC
# [5] = TFE3-RCC viability, measured here: UOK145 Z-AUC
# [6] = at 28.7 µM (top of the series), parasite line A
# [7] = at 28.7 µM (top of the series), parasite line B
# [8] = at 12.8 µM (top of the series), parasite line A
# [9] = at 12.8 µM (top of the series), parasite line B
# Potency is read from the fitted curve at half-maximal effect.
compound,measurement,setting,value
O=c1c(O)c(-c2cc(O)c(O)c(O)c2)oc2cc(O)cc(O)c12,z-score,[1]; [3],0.252
same,z-score,[1]; [4],0.375
same,z-score,[1]; [5],-0.367
CC(=O)Nc1ccc(O)cc1,z-score,[1]; [3],1.26
same,z-score,[1]; [4],0.904
same,z-score,[1]; [5],0.696
CC(C)C[C@H](NC(=O)[C@H](Cc1ccccc1)NC(=O)c1cnccn1)B(O)O,Potency,[1]; TFE3-RCC UOK109 viability,118 nM (active)
same,z-score,[1]; [3],-1.97
same,z-score,[1]; [4],-3.15
same,z-score,[1]; [5],-4.08
C[Se]CCC(N)C(=O)O (stereo not drawn),z-score,[1]; [3],1.47
same,z-score,[1]; [4],0.35
same,z-score,[1]; [5],0.0936
same,"activity, negative = inhibition",[2]; [6],6.19% (inactive)
same,"activity, negative = inhibition",[2]; [7],-13.4% (inactive)
same,Potency,3D7,inactive
same,Potency,7G8,inactive
same,Potency,AA1029,inactive
same,Potency,AS120,inactive
same,Potency,ATS189,inactive
same,Potency,ATS95,inactive
same,Potency,C2A,inactive
same,Potency,CP185,inactive
CC(C)CC(=O)N[C@H](C(=O)N[C@H](C(=O)N[C@@H](CC(C)C)[C@@H](O)CC(=O)N[C@@H](C)C(=O)N[C@@H](CC(C)C)[C@@H](O)CC(=O)O)C(C)C)C(C)C (Isovaleryl-VV[Sta]A[Sta]-OH),z-score,[1]; [3],0.353
same,z-score,[1]; [4],0.618
same,z-score,[1]; [5],0.758
Cc1nc(-c2ccc(OCC(C)C)c(C#N)c2)sc1C(=O)O,z-score,[1]; [3],1.16
same,z-score,[1]; [4],0.952
same,z-score,[1]; [5],0.581
CC[C@]1(O)C[C@H]2CN(CCc3c([nH]c4ccccc34)[C@@](C(=O)OC)(c3cc4c(cc3OC)N(C=O)[C@H]3[C@@](O)(C(=O)OC)[C@H](OC(C)=O)[C@]5(CC)C=CCN6CC[C@]43[C@@H]65)C2)C1,Potency,[1]; TFE3-RCC UOK109 viability,66.2 nM (active)
same,z-score,[1]; [3],-0.827
same,z-score,[1]; [4],-2.28
same,z-score,[1]; [5],-0.98
same,Potency,[2]; parasite line A,2240 nM (active)
same,Potency,7G8,141 nM (active)
same,Potency,AA1029,2510 nM (active)
same,Potency,AS120,3550 nM (active)
same,Potency,ATS95,2510 nM (active)
same,Potency,C2A,2000 nM (active)
same,Potency,CP185,1580 nM (active)
c1cnc2cc3c(cc2n1)C1CNCC3C1,z-score,[1]; [3],-0.0233
same,z-score,[1]; [4],0.674
same,z-score,[1]; [5],0.454
CCCCc1ccc2nc(NC(=O)OC)[nH]c2c1,Potency,[1]; TFE3-RCC UOK109 viability,16.6 nM (active)
same,z-score,[1]; [3],-1.8
same,z-score,[1]; [4],-3.11
same,z-score,[1]; [5],-1.73
same,"activity, negative = inhibition",[2]; [8],2.35% (inactive)
same,"activity, negative = inhibition",[2]; [9],6.2% (inactive)
same,Potency,3D7,inactive
same,Potency,7G8,inactive
same,Potency,AA1029,inactive
same,Potency,AS120,inactive
same,Potency,ATS189,inactive
same,Potency,ATS95,inactive
same,Potency,C2A,inactive
same,Potency,CP185,inactive
O=C(CS(=O)Cc1ccco1)NCC=CCOc1cc(CN2CCCCC2)ccn1 (stereo not drawn),z-score,[1]; [3],0.673
same,z-score,[1]; [4],0.332
same,z-score,[1]; [5],0.715
same,"activity, negative = inhibition",[2]; [6],3.29% (inactive)
same,"activity, negative = inhibition",[2]; [7],-5.5% (inactive)
same,Potency,3D7,inactive
same,Potency,7G8,inactive
same,Potency,AA1029,inactive
same,Potency,AS120,inactive
same,Potency,ATS189,inactive
same,Potency,ATS95,inactive
same,Potency,C2A,inactive
same,Potency,CP185,inactive
O=C1c2c(O)cc(O)cc2OC(c2ccc(O)c(O)c2)C1O (stereo not drawn),z-score,[1]; [3],-0.477
same,z-score,[1]; [4],0.528
same,z-score,[1]; [5],0.535
CN1C(C(=O)Nc2ccccn2)=C(O)c2sccc2S1(=O)=O,z-score,[1]; [3],1.14
same,z-score,[1]; [4],0.504
same,z-score,[1]; [5],0.557
same,"activity, negative = inhibition",[2]; [8],-2.2% (inactive)
same,"activity, negative = inhibition",[2]; [9],-4.64% (inactive)
same,Potency,3D7,inactive
same,Potency,7G8,inactive
same,Potency,AA1029,inactive
same,Potency,AS120,inactive
same,Potency,ATS189,inactive
same,Potency,ATS95,inactive
same,Potency,C2A,inactive
same,Potency,CP185,inactive
CC1=C(C(=O)O)N2C(=O)[C@@H](NC(=O)[C@H](N)C3=CCC=CC3)[C@H]2SC1,z-score,[1]; [3],1.56
same,z-score,[1]; [4],0.465
same,z-score,[1]; [5],0.657
C[C@@H](c1ncncc1F)[C@](O)(Cn1cncn1)c1ccc(F)cc1F,z-score,[1]; [3],0.104
same,z-score,[1]; [4],0.588
same,z-score,[1]; [5],0.181
CC(C)c1nc(CN(C)C(=O)N[C@H](C(=O)N[C@@H](Cc2ccccc2)C[C@H](O)[C@H](Cc2ccccc2)NC(=O)OCc2cncs2)C(C)C)cs1,z-score,[1]; [3],-0.114
same,z-score,[1]; [4],-0.388
same,z-score,[1]; [5],0.0556
CCOC(=O)C1=C[C@@H](OC(CC)CC)[C@H](NC(C)=O)[C@@H](N)C1,z-score,[1]; [3],0.372
same,z-score,[1]; [4],0.178
same,z-score,[1]; [5],0.414
Cc1ncc([N+](=O)[O-])n1CC(C)O (stereo not drawn),z-score,[1]; [3],1.59
same,z-score,[1]; [4],0.687
same,z-score,[1]; [5],1.68
same,"activity, negative = inhibition",[2]; [6],11.8% (inactive)
same,"activity, negative = inhibition",[2]; [7],17% (inactive)
same,Potency,3D7,inactive
same,Potency,7G8,inactive
same,Potency,AA1029,inactive
same,Potency,AS120,inactive
same,Potency,ATS189,inactive
same,Potency,ATS95,inactive
same,Potency,C2A,inactive
same,Potency,CP185,inactive
C[C@@H](N)C1CCC(C(=O)Nc2ccncc2)CC1 (stereo partly drawn),z-score,[1]; [3],1.67
same,z-score,[1]; [4],0.534
same,z-score,[1]; [5],0.866
CCCCN(CCCC)CCC(O)c1cc2c(Cl)cc(Cl)cc2c2cc(C(F)(F)F)ccc12 (stereo not drawn),z-score,[1]; [3],0.318
same,z-score,[1]; [4],0.539
same,z-score,[1]; [5],0.552
same,Potency,[2]; parasite line A,7.9 nM (active)
same,Potency,[2]; parasite line B,5.6 nM (active)
same,Potency,3D7,3.2 nM (active)
same,Potency,7G8,1.1 nM (active)
same,Potency,AA1029,6.3 nM (active)
same,Potency,AS120,5.6 nM (active)
same,Potency,ATS189,5.6 nM (active)
same,Potency,ATS95,7.9 nM (active)
same,Potency,C2A,25.1 nM (active)
same,Potency,CP185,28.2 nM (active)
CCOC(=O)C(C)Oc1cccc2c(=O)n(CC(=O)Nc3ccc4c(c3)OCCO4)ccc12 (stereo not drawn),z-score,[1]; [3],0.811
same,z-score,[1]; [4],0.396
same,z-score,[1]; [5],0.65
CC(C)Oc1ccc2c(=O)c(-c3ccccc3)coc2c1,z-score,[1]; [3],0.973
same,z-score,[1]; [4],0.495
same,z-score,[1]; [5],-0.312
CC(=O)O[C@H]1C(=O)[C@@]2(C)C([C@H](OC(=O)c3ccccc3)[C@]3(O)C[C@H](OC(=O)[C@H](O)[C@@H](NC(=O)c4ccccc4)c4ccccc4)C(C)=C1C3(C)C)[C@]1(OC(C)=O)CO[C@@H]1C[C@@H]2O (stereo partly drawn),Potency,[1]; TFE3-RCC UOK109 viability,41.8 nM (active)
same,z-score,[1]; [3],-1.4
same,z-score,[1]; [4],-1.86
same,z-score,[1]; [5],-1.46
COC(=O)N[C@H](C(=O)N[C@@H](Cc1ccccc1)[C@@H](O)CN(Cc1ccc(-c2ccccn2)cc1)NC(=O)[C@@H](NC(=O)OC)C(C)(C)C)C(C)(C)C,z-score,[1]; [3],0.351
same,z-score,[1]; [4],-0.0676
same,z-score,[1]; [5],2.98
CC(=O)NC[C@H]1CN(c2ccc(N3CCOCC3)c(F)c2)C(=O)O1,z-score,[1]; [3],-0.988
same,z-score,[1]; [4],0.658
same,z-score,[1]; [5],1.47
CCN(CC)CCOc1ccc(Nc2ncc3cc(-c4c(Cl)cccc4Cl)c(=O)n(C)c3n2)cc1,Potency,[1]; TFE3-RCC UOK109 viability,11.8 nM (active)
same,z-score,[1]; [3],-2.53
same,z-score,[1]; [4],-3.17
same,z-score,[1]; [5],-2.04
Cc1nccn1CC1CCc2c(c3ccccc3n2C)C1=O (stereo not drawn),z-score,[1]; [3],0.748
same,z-score,[1]; [4],0.745
same,z-score,[1]; [5],0.411
CCCOc1ccc2nc(NC(=O)OC)[nH]c2c1,Potency,[1]; TFE3-RCC UOK109 viability,7.43 nM (active)
same,z-score,[1]; [3],-2.25
same,z-score,[1]; [4],-3.82
same,z-score,[1]; [5],-2.16
same,"activity, negative = inhibition",[2]; [6],-0.812% (inactive)
same,"activity, negative = inhibition",[2]; [7],13.5% (inactive)
same,Potency,3D7,inactive
same,Potency,7G8,inactive
same,Potency,AA1029,inactive
same,Potency,AS120,inactive
same,Potency,ATS189,inactive
same,Potency,ATS95,inactive
same,Potency,C2A,inactive
same,Potency,CP185,inactive
CS(=O)(=O)OCCCCOS(C)(=O)=O,z-score,[1]; [3],1.01
same,z-score,[1]; [4],2.44
same,z-score,[1]; [5],1.02
same,"activity, negative = inhibition",[2]; [6],5.89% (inactive)
same,"activity, negative = inhibition",[2]; [7],-1.27% (inactive)
same,Potency,3D7,inactive
same,Potency,7G8,inactive
same,Potency,AA1029,inactive
same,Potency,AS120,inactive
same,Potency,ATS189,inactive
same,Potency,ATS95,inactive
same,Potency,C2A,inactive
same,Potency,CP185,inactive
CC1Cc2ccccc2N1NC(=O)c1ccc(Cl)c(S(N)(=O)=O)c1 (stereo not drawn),z-score,[1]; [3],0.928
same,z-score,[1]; [4],0.508
same,z-score,[1]; [5],0.493
CCOC(=O)C1=C(O)C(=O)N(Cc2ccccc2)C1,z-score,[1]; [3],0.919
same,z-score,[1]; [4],0.303
same,z-score,[1]; [5],0.693
